Screening data from PubChem.
Most compounds without a hit are left out; they make up all but 19% or so of the library.
TDP1 inh: qHTS Assay for Inhibitors of Tyrosyl-DNA Phosphodiesterase (TDP1). Potency, µM (doses to about 130 µM), inactives show at the top dose activity change, negative = inhibition, hits mostly inhibitors. Tyrosyl-DNA phosphodiesterase 1 (Homo sapiens), Q9NUW8. recombinant TDP1, AlphaScreen DNA substrate cleavage. actives 0.28% (n = 350,000); note: potency is the fitted concentration of half-maximal effect; % is set by controls: 0 for no effect and ±100 for the full control effect; nearly all actives have a fitted effect of over 40% in size
Target sequence (Q9NUW8 whole entry, looked up): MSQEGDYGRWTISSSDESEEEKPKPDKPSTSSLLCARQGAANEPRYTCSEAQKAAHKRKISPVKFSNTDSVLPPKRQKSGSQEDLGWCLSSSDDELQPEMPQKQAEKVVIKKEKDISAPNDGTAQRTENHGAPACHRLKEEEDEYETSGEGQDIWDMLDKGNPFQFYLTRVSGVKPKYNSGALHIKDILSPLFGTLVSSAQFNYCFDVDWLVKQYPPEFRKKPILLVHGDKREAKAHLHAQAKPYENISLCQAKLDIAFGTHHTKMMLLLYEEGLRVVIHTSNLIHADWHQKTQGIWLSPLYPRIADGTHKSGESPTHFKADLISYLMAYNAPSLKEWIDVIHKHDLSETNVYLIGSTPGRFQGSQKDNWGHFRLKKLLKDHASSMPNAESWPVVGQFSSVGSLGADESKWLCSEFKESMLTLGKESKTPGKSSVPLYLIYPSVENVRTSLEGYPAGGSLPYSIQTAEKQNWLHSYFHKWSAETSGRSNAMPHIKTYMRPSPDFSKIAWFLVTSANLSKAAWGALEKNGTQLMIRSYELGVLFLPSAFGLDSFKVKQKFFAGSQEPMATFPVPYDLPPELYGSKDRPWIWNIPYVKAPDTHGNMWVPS
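Compounds were preincubated with Tdp1 (1 nM final) for 15 min at room temperature before substrate (15 nM final) started a 5 min reaction; beads (10 ug/ml final) were then added for 10 min before AlphaScreen detection.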
TGFb SMAD3 inh: qHTS for Inhibitors of TGF-b; HepG2 CAGA-GFP TGF-b/SMAD3 reporter, GFP fluorescence, 18 h; TGF-beta stimulated, 500 pg/mL final; actives 1.2% (n = 410,000); Potency, µM (doses to about 46.1 µM), inactives show at the highest dose activity, negative = inhibition, usual class: inhibitors; note: potency is the fitted concentration of half-maximal effect; % is set by controls: 0 for no effect and ±100 for the full control effect; nearly all actives have a fitted effect of over 65% in size
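HEPG2 CAGA-GFP cells (1000/well, DMEM with 1% FBS) were pre-incubated 2 h at 37 degrees C, given compound by pin tool, then stimulated with TGF-beta at 500 pg/mL final for 18 h before per-cell GFP fluorescence imaging.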
TDP1 cell noCPT: qHTS for Inhibitors of human tyrosyl-DNA phosphodiesterase 1 (TDP1): qHTS in cells in absence of CPT. AID 686978, 2013. actives 15% (n = 420,000). DT40 Tdp1-/- hTDP1 cells, no CPT, ATP luminescence, 48 h. Potency, µM (titrated, usually from 46.2 µM), for inactives: at the top dose activity change, negative = growth inhibition, usual class: inhibitors; note: potency is the fitted concentration of half-maximal effect; % is set by controls: 0 for no effect and ±100 for the full control effect; nearly all actives have a fitted effect of over 55% in size
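Seeded 400 DT40-hTDP1 cells/well (vehicle DMSO, no 20 nM CPT); pinned compounds; ≥48 hr at 37 °C; CellTiter-Glo luminescence as viability measure.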
DT40 TDP1 CPT: qHTS for Inhibitors of human tyrosyl-DNA phosphodiesterase 1 (TDP1): qHTS in cells in presence of CPT | chicken DT40 Tdp1-/-;hTDP1 cells + 20 nM CPT, ATP luminescence, 48 h | actives 12% (n = 420,000) | Potency, µM (doses to about 46.2 µM), inactives show top-dose activity change, negative = growth inhibition, usual class: inhibitors; note: potency is the fitted concentration of half-maximal effect; % is set by controls: 0 for no effect and ±100 for the full control effect; nearly all actives have a fitted effect of over 55% in size
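Cell growth measured by CellTiter-Glo luminescence after a minimum 48 h, 37 C compound exposure with 20 nM CPT in Tdp1-knockout DT40 cells stably expressing hTDP1, seeded 400/well; qHTS titration format.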
IL-1B inflam inh: qHTS for Inhibitors of Inflammasome Signaling: IL-1-beta AlphaLISA Primary Screen; activity change, % at 57.5 µM; THP-1 LPS/ATP IL-1B secretion, AlphaLISA, 16 h; stronger effect = lower value; actives 4.7% (n = 360,000); in the data active = activity change below about -50%; inconclusive = mostly about -30% to -49%; note: % is set by controls: 0 for no effect and ±100 for the full control effect
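THP-1 cells pretreated 1 hr with compounds (up to 57.5 uM final), then stimulated with LPS (250 ng/mL final) plus ATP (1.25 mM final); secreted IL-1B measured by AlphaLISA after 16 hr, decreased signal indicating inhibition.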
HepG2 tox: qHTS for Inhibitors of TGF-b: Cytotox Counterscreen; HepG2 CAGA-GFP viability, ATP luminescence, 18 h; Potency, µM (doses to about 46.1 µM), without a hit: at the highest dose activity change, negative = cytotoxicity, actives largely listed as cytotoxic; actives 0.76% (n = 410,000); note: potency is the fitted concentration of half-maximal effect
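HepG2 CAGA-GFP cells (1000/well, DMEM with 1% FBS) received compound, then TGF-beta at 500 pg/mL final, and were incubated 18 hours at 37 degrees C. Viability was read by CellTiter-Glo luminescence. Media-only wells were set as complete cell-killing and DMSO as no toxicity.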
Active calls of the source: *; ? = inconclusive; · = no result given; [ ] = dose if it differs, or a comment. Unless noted, calls come from the whole dose curve; as a rule, active = well fitted curve in the direction sought with a large enough effect; inconclusive = small, poorly fitted or top-dose-only effect, or another doubt; inactive = no such curve, though single readings can be large; an effect the other way counts as inactive or inconclusive.

SMILES	TDP1 inh	TGFb SMAD3 inh	TDP1 cell noCPT	DT40 TDP1 CPT	IL-1B inflam inh	HepG2 tox
COc1cc(CNC(=O)c2nc(Cn3nc(C)c(Br)c3C)no2)cc(OC)c1	3.8%	-6.4%	?	29.1µM*	-71.2*	-2.7%
CCc1cccc(NC(=O)Cn2c(=O)n(CC3CCC(C(=O)NC)CC3)c(=O)c3sccc32)c1 (configuration not stated)	5.8%	-33.4%	?	?	·	-17.0%
CC(Sc1nc(-c2ccccc2)cc(C(F)(F)F)n1)C(=O)O (configuration not stated)	1.2%	-17.6%	-0.6%	?	38.9	-52.6%
C=CC(=O)Nc1sc2c(c1C(N)=O)CCCC2	-3.2%	15.8µM*	?	14.6µM*	-109.2*	-52.9%
COc1ccc(Nc2oc(COc3ccc(OC)cc3)nc2C#N)cc1	8.7%	-11.2%	?	-16.0%	-13.9	-16.3%
Cc1ccc(CN2CCC(c3cc(-c4ccc(Cl)cc4)n[nH]3)CC2)cc1	·	15.8µM*	14.6µM*	16.4µM*	-96.9*	14.1µM*
COC(=O)[C@@]12C[C@@H](CC(=O)NCc3cccs3)C(=O)N(CCc3ccc(OC)c(OC)c3)C1=CCC(C)(C)C2	·	·	?	20.6µM*	?	·
CC(=O)NC1CC(=O)N(c2ccc3c(c2)OCCO3)C1 (configuration not stated)	0.0%	-13.1%	-11.0%	-0.8%	·	-8.7%
CCOC(=O)c1ccc(-c2c(C(=O)OCC)oc3cc(O)c(CC)cc3c2=O)o1	7.7%	-23.0%	11.6µM*	14.6µM*	0.0	-4.5%
Cc1ccc(/C(N)=N/OC(=O)N2c3ccccc3Sc3ccccc32)cc1	·	-1.2%	20.6µM*	?	-5.3	-5.1%
Cc1ccc(NS(=O)(=O)c2cccc(C(=O)N/N=C/c3ccc4c(c3)OCCO4)c2)c(C)c1	-2.4%	-29.8%	-24.2%	-16.1%	-13.5	-9.2%
COc1ccc(-c2cc(C3CCN(Cc4ccc([N+](=O)[O-])cc4)CC3)[nH]n2)cc1	5.9%	6.8%	?	-24.6%	-84.0*	16.5%
Cc1cc(C(=O)COC(=O)c2n[nH]c(=O)c3ccccc23)c(C)n1C(C)C	3.5%	-5.6%	?	?	0.0	-8.4%
O=c1[nH]c(CN(CCc2ccccc2)S(=O)(=O)c2ccc(Cl)cc2)nc2ccccc12	5.8%	-22.4%	?	-4.0%	14.0	-1.9%
Nc1cc(=O)nc(SCC(=O)Nc2ccc(F)cc2)n1-c1ccccc1Cl	-1.9%	0.2%	-23.8%	-23.2%	·	-2.6%
CCOC(=O)NC1(C(F)(F)F)NC(=O)N(c2ccc(C)c(C)c2)C1=O (configuration not stated)	4.2%	0.6%	·	·	·	-1.0%
Cc1ccc(S(=O)(=O)N2CCOCC2)cc1C(=O)N1c2ccccc2Sc2ccccc21	4.7%	?	23.1µM*	?	-7.1	-8.7%
O=C(Nc1ccc(OC(F)F)c(Cl)c1)c1ccccn1	-8.0%	0.0%	?	?	-3.6	-11.0%
COc1ccccc1N1CCN(CC(=O)c2ccc3ccn(C(C)=O)c3c2)CC1	3.9%	-2.2%	?	2.91µM*	39.7	-0.9%
O=C(Nc1ccc(Br)cc1Cl)c1ccc2c(=O)n3c(nc2c1)CCC3	2.0%[0.505 µM]	-14.8%	18.4µM*	20.6µM*	-8.2	-30.9%
CCCc1nc2c3ccccc3ccn2c1Cc1cccc(Cl)c1	·	-72.5%	?	?	33.3	-38.2%
CC(O)(c1cccc(F)c1)c1nc(-c2ccc3ccccc3c2)cs1 (configuration not stated)	·	?	23.1µM*	13µM*	0.0	-32.4%
CCOC(=O)c1sc2nc(CSc3ccccc3)nc(N3CCCN(C)CC3)c2c1C	8.1%	-8.4%	?	25.9µM*	?	-14.5%
O=C1C(Cc2ccccc2)Nc2ncnc(N3CCCCC3)c2N1Cc1ccccc1 (configuration not stated)	2.7%	-1.1%	?	?	-10.6	-8.8%
COc1ccc(-c2oc3ccccc3c2C(=O)OCc2ccccc2OC)cc1	·	-21.0%	?	?	11.1	-12.0%
SMILES	TDP1 inh	TGFb SMAD3 inh	TDP1 cell noCPT	DT40 TDP1 CPT	IL-1B inflam inh	HepG2 tox
Cc1ccc(CN2CCC(CNC(=O)C3CCCN(c4ncnc5c4nc4n5CCCCC4)C3)CC2)cc1 (configuration not stated)	7.9%	?	?	?	-65.7*	-19.9%
C[n+]1c2n(c3ccccc31)N=C(c1ccc(Cl)cc1)CS2	0.0%	0.0%	0.92µM*	1.16µM*	-74.3*	-12.9%
Cc1ccc(/C=N/NC(=O)c2cc3c(ccc4ccccc43)o2)o1	2.0%	-19.0%	?	?	-61.4*	-17.5%
C[C@H](CO)N1C[C@H](C)[C@@H](CN(C)C)Oc2c(NC(=O)CCC(F)(F)F)cccc2C1=O	0.1%	?	-6.3%	-7.1%	6.6	7.0%
COC(=O)[C@@]12C[C@@H](CC(=O)NCc3ccc(OC)c(OC)c3)C(=O)N(Cc3cccc4ccccc34)C1=CCC(C)(C)C2	·	·	?	?	-21.8	·
O=C(CSc1nc2c([nH]c3ccccc32)c(=O)n1-c1ccccc1F)Nc1cccc(C(F)(F)F)c1	-1.1%	?	16.4µM*	20.6µM*	·	-22.0%
COC(=O)CSc1cc(C(F)(F)F)nc(-c2ccccn2)n1	4.8%	-19.2%	15.4%	-3.7%	?	-0.1%
O=C(O)c1c2cc(Br)ccc2nc2[nH]c(=O)[nH]c(=O)c12	·	-6.3%	-0.7%	-12.2%	-5.3	10.6%
COc1ccc(N2CSC(=S)N(c3ccc(OC)cc3)C2)cc1	·	-19.3%	14.6µM*	16.4µM*	-1.5	-43.4%
c1csc(Cn2c(-c3cccs3)nc3ccccc32)c1	0.0%	19.1%	-16.7%	?	-18.9	-14.1%
COc1cccc(NC(=O)c2ccnc(N3CCC(C(=O)NCc4cc(OC)ccc4OC)CC3)c2)c1	6.9%	18.2%	16.4µM*	23.1µM*	-2.4	-3.2%
CC(=O)N1CCN(S(=O)(=O)c2ccc(C)cc2)C1c1ccc(N(C)C)cc1 (configuration not stated)	1.0%	6.0%	?	-25.7%	10.5	-5.1%
c1ccc(Cn2ncc3c(N4CCN(C(c5ccccc5)c5ccccc5)CC4)ncnc32)cc1	·	6.1%	20.6µM*	18.4µM*	-0.8	12.0%
Cc1ccc(-c2c[n+]3c(n2-c2ccccc2)SCC3)cc1	·	-17.7%	2.31µM*	3.26µM*	-1.6	-25.8%
